About 79,000 compounds went through this panel and 15% of them were active in at least one assay; those are over-represented in the sample as a whole. Calls of active or inactive are those of the source. Rule as the data show it: active = growth inhibition above about 70%; inactive = the rest.
How the values were obtained:
[1] = NCI Yeast Anticancer Drug Screen. Data for the rad50 strain (AID 155);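 also: 0% = growth of vehicle-only cultures of the same strain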; conditions: S. cerevisiae rad50 strain growth inhibition; at 50.0 µM; hits give high values
Method in brief: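 Relative growth inhibition (compound vs vehicle) was measured in yeast with a defined repair-gene alteration.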

[2] = NCI Yeast Anticancer Drug Screen. Data for the mec2-1 strain (AID 157); conditions: S. cerevisiae mec2-1 strain, at 50.0 µM, hits give high values
Method in brief: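 Each compound was tested on mec2-1 yeast, a strain altered in DNA damage repair or cell cycle control. Growth inhibition is reported relative to vehicle.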

[3] = NCI Yeast Anticancer Drug Screen. Data for the sgs1 mgt1 strain (AID 161);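 also: 0% = growth of cultures given vehicle only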; conditions: S. cerevisiae sgs1 mgt1 strain, at 50.0 µM, hits give high values
Method in brief: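 Read-out: growth inhibition vs vehicle controls. Cells: mutant yeast strain deficient in DNA damage repair.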

[4] = NCI Yeast Anticancer Drug Screen. Data for the cln2 rad14 strain (AID 165);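 also: 0% = growth equal to vehicle treated cultures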; conditions: S. cerevisiae cln2 rad14 strain, at 50.0 µM, hits give high values
Method in brief: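 Test compounds were added to cln2 rad14 yeast cultures; inhibition of growth was then determined by comparison with vehicle treatment.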

[5] = NCI Yeast Anticancer Drug Screen. Data for the bub3 strain (AID 167); conditions: S. cerevisiae bub3 mutant strain, at 50.0 µM, hits give high values
Method in brief: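 Screening used yeast with an engineered genetic alteration affecting cell cycle control. Compound-exposed cultures were compared with vehicle cultures, and reduced growth was taken as inhibition.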

[6] = NCI Yeast Anticancer Drug Screen. Data for the mlh1 rad18 strain (AID 175); conditions: S. cerevisiae mlh1 rad18 strain growth inhibition; at 50.0 µM; hits give high values
Method in brief: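 Inhibition values reflect reduced growth of mutant yeast versus vehicle-treated controls following compound exposure; the mutations affect DNA damage repair.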

Measured: growth inhibition

COc1ccccc1NC(=S)N/N=C/c1cccc(C)n1
inactive: [1] 9.45% | [2] -9.9% | [3] 20.1% | [4] -3.7% | [5] 5.5% | [6] 40%

O=C(C[n+]1ccncc1)c1cccc([N+](=O)[O-])c1
inactive: [1] 0.5% | [2] -1.95% | [3] 9.15% | [4] 8.35% | [5] 7.65% | [6] 27.4%

CC(C)(O)/C1=C/C=C/CCCCCCCCCC1
inactive: [1] 13.8% | [2] 14.9% | [3] 50.1% | [4] 5.75% | [5] 14.8% | [6] 16.9%

[N-]=[N+]=CC(=O)C(CN)(Cc1ccccc1)c1ccc(Cl)cc1 (stereo not drawn)
inactive: [1] 35.1% | [2] 1.45% | [3] 9.1% | [4] -31.9% | [5] -9.45% | [6] 9.05%

Cc1cc(C[C@H]2O[C@@H]3OC(C)(C)O[C@@H]3[C@H]3OC(C)(C)O[C@H]32)c2ccccc2n1
inactive: [1] -4.6% | [2] 12% | [3] 19.9% | [4] -4.2% | [5] 9.1% | [6] 17.6%

CCOC(=O)c1nc2ccccc2nc1NCc1ccc(OC)cc1
inactive: [1] -6.5% | [2] -6.45% | [3] -30.4% | [4] 6.55% | [5] -22.4% | [6] 3.4%

OC1(CCC2OCCO2)c2ccccc2-c2ccccc21
inactive: [1] -3.9% | [2] 7.05% | [3] 7.85% | [4] 25.4% | [5] 15.8% | [6] 2.85%

CCOC(O)C(F)(F)F (stereo not drawn)
inactive: [1] 9.2% | [2] -0.7% | [3] 10.6% | [4] 15.8% | [5] 0.45% | [6] 13.2%

COc1ccc(/C=C2/C(=O)N=C(NC(C)=O)N2C)cc1OC
inactive: [1] -13.8% | [2] -14.2% | [3] -13.7% | [4] -2.1% | [5] 4.7% | [6] 4.55%

COC(=O)/C(=C\c1ccccc1[N+](=O)[O-])c1ccc2c(c1)OCO2
inactive: [1] 23.6% | [2] -10.1% | [3] 3.2% | [4] -38.5% | [5] 9.6% | [6] 14.4%

CCCCCOS(C)(=O)=O
inactive: [1] -4.6% | [2] -14.2% | [3] 4.85% | [4] -36.5% | [5] 0.55% | [6] -20.1%

NC(=S)NNC(=O)c1ccncc1
inactive: [1] 13.3% | [2] -3.1% | [3] 1.8% | [4] 10.4% | [5] 3.75% | [6] 7.05%

CO/N=C1\C(C)(C)C(C)(C)C(C)(C)C1(C)SS(=O)(=O)O (stereo not drawn)
inactive: [1] 23.6% | [2] 19.1% | [3] 12.6% | [4] 17.6% | [5] 20.8% | [6] 29.9%

O=c1c2ccccc2n2n1Cc1ccccc1C2
inactive: [1] 38.1% | [2] 9.1% | [3] -11.5% | [4] 6.95% | [5] 12.2% | [6] 59.4%

N#CCc1nc(-c2ccccc2)n[nH]1
inactive: [1] 11.2% | [2] 4.55% | [3] 13.1% | [4] 5.6% | [5] 4.5% | [6] 11.7%

O=C1/C(=C/c2ccco2)N=C2Sc3c(nc[nH]c3=O)N12
inactive: [1] 2.4% | [2] -19.2% | [3] 6.55% | [4] -3.65% | [5] 9.5% | [6] 16.6%

N#CCCn1nc(SC2CCCCC2)c(=O)[nH]c1=O
inactive: [1] -4.05% | [2] 1.95% | [3] 2.45% | [4] 32.3% | [5] 4.75% | [6] 4.3%

Cc1cccc(C)c1NC(=S)N(CCC#N)Cc1ccccc1
inactive: [1] 6.8% | [2] 1.45% | [3] 1.9% | [4] -4.55% | [5] 12.3% | [6] -11.1%

CC(C)(C#N)CCCS(C)(=O)=O
inactive: [1] -7.75% | [2] -4.35% | [3] -4% | [4] -9.25% | [5] -12.6% | [6] -2.65%

COc1ccc([N+](=O)[O-])c2c1CONC2c1c(CO)cnc(C)c1O (stereo not drawn)
inactive: [1] 35.1% | [2] -12.2% | [3] 27.2% | [4] -22.4% | [5] 5.3% | [6] -2.7%

Clc1cccc(NCNC2Nc3ccccc3N2)c1
inactive: [1] 39% | [2] 20% | [3] 6.6% | [4] -14.3% | [5] 18.1% | [6] 27.9%

c1ccc(CC2CCCC(Cc3ccccc3)N2)cc1 (stereo not drawn)
inactive: [1] -1.25% | [2] -16.4% | [3] -5.55% | [4] -49.3% | [5] 16.1% | [6] 5.1%

CCCCNC(=O)c1c(Cl)c(Cl)c(Cl)c(Cl)c1C(=O)O
inactive: [1] 37.3% | [2] 17.1% | [3] 4.85% | [4] 17.5% | [5] 16.5% | [6] 28.2%

NC(=O)NC(NC(=O)NC(NC(N)=O)c1ccco1)c1ccco1 (stereo not drawn)
inactive: [1] 11.3% | [2] 15.4% | [3] 10.7% | [4] 6.1% | [5] 2.05% | [6] 15.3%

C=C1c2nc3ccccc3n2C=C(c2ccccc2)N1c1ccc([N+](=O)[O-])cc1
inactive: [1] 8.05% | [2] 41.6% | [3] 3.75% | [4] 13.6% | [5] 22.4% | [6] 27.9%

CN1C(=O)CC(NC(=O)CNC(=O)c2ccccc2)C1=O (stereo not drawn)
inactive: [1] 19.5% | [2] 16% | [3] 23.1% | [4] 21.1% | [5] 2.7% | [6] 29.4%

CNc1ccccc1C(=O)N/N=C/c1ccc(O)c(OC)c1
inactive: [1] 3% | [2] 5.65% | [3] 0.85% | [4] 2.55% | [5] 37.4% | [6] -19.6%

O=C(Cl)c1cc2ccccc2c2c(=O)c3ccc4cc5ccccc5cc4c3[nH]c12
inactive: [1] -51.6% | [2] -3.2% | [3] -10.4% | [4] -53.8% | [5] -13.2% | [6] -11.6%

CCCCNC(=O)Nc1cccc(C)c1C
inactive: [1] -4.2% | [2] -7.9% | [3] 0.75% | [4] -25.8% | [5] 0.55% | [6] 6.35%

C=C1C(=O)O[C@H]2C[C@@H]1C(=O)C/C(C)=C/CC/C(C)=C/CC[C@@]2(C)OCSC
inactive: [1] 18.9% | [2] -5% | [3] 39% | [4] 26.9% | [5] 9.85% | [6] 13.7%

Cc1ccc2occ(/C=N/NC(N)=S)c(=O)c2c1
inactive: [1] -11.4% | [2] -2.7% | [3] 12.3% | [4] 0.6% | [5] 1.2% | [6] 0.8%

CN1CCN(CC2C(=O)C3CCC2C3)CC1 (stereo not drawn)
inactive: [1] 4.6% | [2] -20.4% | [3] -18.4% | [4] -7.85% | [5] -22.7% | [6] -10.3%

CC(C)(C)CC(C)(C)c1ccc(OCCOc2ccc(C(=O)Nc3ccc([N+](=O)[O-])cc3)cc2)cc1
inactive: [1] 49.9% | [2] -0.3% | [3] 42.5% | [4] 6% | [5] -5.65% | [6] 22.9%

O=C1CN(c2ccc(Cl)cc2)C(=O)CN1/N=C/c1ccc(O)c(O)c1
inactive: [1] -37.1% | [2] -10.8% | [3] 4.4% | [4] -16.9% | [5] -7.65% | [6] -4.95%

Cc1cn(C2CC(O)C(CO)O2)c(=O)nc1NCC12CC3CC(CC(C3)C1)C2 (stereo not drawn)
inactive: [1] -1.7% | [2] 11.8% | [3] -1.1% | [4] -1.1% | [5] -0.8% | [6] -2.25%

COc1c(OC2OC(CO)C(O)C(O)C2O)cc2c(c1OC)-c1ccc(OC)c(=O)cc1C(NC(C)=O)CC2 (stereo not drawn)
inactive: [1] 13.8% | [2] 8.75% | [3] 10.8% | [4] 11.7% | [5] 19% | [6] 20.4%

CN(C)CCC(=O)Cc1ccccc1
inactive: [1] -8.8% | [2] -12.3% | [3] -4.55% | [4] -8.15% | [5] -26.1% | [6] 0.95%

COC(=O)c1cc(OC)c(O)c(OC)c1
inactive: [1] -1.3% | [2] -0.4% | [3] 16.6% | [4] -12.3% | [5] 4.05% | [6] -19.9%
